# Data as given in publication PMC5540273 (PLoS ONE, 2017).
# What was measured:
# Conditions in all cases: concentration: 1 μM, replicates: in singlicate; n = 1
# PIM1 = test system: PIM1
# PIM2 = test system: PIM2
# PIM3 = test system: PIM3
# PIP5K1A = test system: PIP5K1A
# PIP5K1C = test system: PIP5K1C
# PIP5K2B = test system: PIP5K2B
# PIP5K2C = test system: T1, PIP5K2C
# T1 construct: gene PIP4K2C
# PKAC-alpha = test system: T2, PKAC-alpha
# T2 construct: gene PRKACA
# PKAC-beta = test system: T3, PKAC-beta
# T3 construct: gene PRKACB
# PKMYT1 = test system: PKMYT1
# 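Further: KINOMEscan kinase panel screen.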
structure (smiles),measurement,setting,value
COc1cc2ncnc(Nc3ccc4nc(-c5ccccc5)[nH]c4c3)c2cc1OC.Cl [GW282450],%Inh,PIM1,0%
same,%Inh,PIM2,0%
same,%Inh,PIM3,0%
same,%Inh,PIP5K1A,6%
same,%Inh,PIP5K1C,54%
same,%Inh,PIP5K2B,3%
same,%Inh,PIP5K2C,11%
same,%Inh,PKAC-alpha,6%
same,%Inh,PKAC-beta,0%
same,%Inh,PKMYT1,10%
COc1cccc(-c2cc(-c3c[nH]nc3-c3ccccn3)ccn2)c1 [GW680338],%Inh,PIM1,0%
same,%Inh,PIM2,0%
same,%Inh,PIM3,0%
same,%Inh,PIP5K1A,19%
same,%Inh,PIP5K1C,69%
same,%Inh,PIP5K2B,21%
same,%Inh,PIP5K2C,55%
same,%Inh,PKAC-alpha,0%
same,%Inh,PKAC-beta,0%
same,%Inh,PKMYT1,0%
Cl.NC(=O)c1cccc(Nc2nccc(Nc3ccc(Oc4cccc(Cl)c4)c(Cl)c3)n2)c1 [GW659008],%Inh,PIM1,15%
same,%Inh,PIM2,0%
same,%Inh,PIM3,1%
same,%Inh,PIP5K1A,15%
same,%Inh,PIP5K1C,45%
same,%Inh,PIP5K2B,32%
same,%Inh,PIP5K2C,60%
same,%Inh,PKAC-alpha,0%
same,%Inh,PKAC-beta,0%
same,%Inh,PKMYT1,0%
COC(=O)c1c(-c2ccccc2)c2cc(C(=O)O)ccc2c(=O)n1Cc1ccccc1,%Inh,PIM1,0%
same,%Inh,PIM2,0%
same,%Inh,PIM3,0%
same,%Inh,PIP5K1A,18%
same,%Inh,PIP5K1C,17%
same,%Inh,PIP5K2B,22%
same,%Inh,PIP5K2C,13%
same,%Inh,PKAC-alpha,0%
same,%Inh,PKAC-beta,24%
same,%Inh,PKMYT1,0%
Nc1nc(-c2nccs2)c(-c2ccnc3ccccc23)s1 [GW693542],%Inh,PIM1,9%
same,%Inh,PIM2,0%
same,%Inh,PIM3,0%
same,%Inh,PIP5K1A,0%
same,%Inh,PIP5K1C,45%
same,%Inh,PIP5K2B,0%
same,%Inh,PIP5K2C,28%
same,%Inh,PKAC-alpha,0%
same,%Inh,PKAC-beta,13%
same,%Inh,PKMYT1,0%
Cn1ccc2ncnc(Oc3cccc(C(=O)Nc4ccccc4)c3)c21,%Inh,PIM1,1%
same,%Inh,PIM2,0%
same,%Inh,PIM3,14%
same,%Inh,PIP5K1A,0%
same,%Inh,PIP5K1C,0%
same,%Inh,PIP5K2B,17%
same,%Inh,PIP5K2C,8%
same,%Inh,PKAC-alpha,8%
same,%Inh,PKAC-beta,0%
same,%Inh,PKMYT1,16%
Cc1cccc(-c2nc(Nc3ccc4[nH]ncc4c3)c3ccccc3n2)n1 [GW857175],%Inh,PIM1,5%
same,%Inh,PIM2,38%
same,%Inh,PIM3,0%
same,%Inh,PIP5K1A,0%
same,%Inh,PIP5K1C,0%
same,%Inh,PIP5K2B,42%
same,%Inh,PIP5K2C,0%
same,%Inh,PKAC-alpha,34%
same,%Inh,PKAC-beta,0%
same,%Inh,PKMYT1,19%
Cc1csc(-c2nc(Nc3ccncc3)c3ccccc3n2)n1 [GW869640],%Inh,PIM1,31%
same,%Inh,PIM2,0%
same,%Inh,PIM3,17%
same,%Inh,PIP5K1A,0%
same,%Inh,PIP5K1C,29%
same,%Inh,PIP5K2B,2%
same,%Inh,PIP5K2C,2%
same,%Inh,PKAC-alpha,14%
same,%Inh,PKAC-beta,44%
same,%Inh,PKMYT1,16%
CC1=C(C(=O)Nc2cc3cn[nH]c3cc2F)C(c2ccc(C(F)(F)F)cc2)CC(=O)N1 (centres unmarked) [GSK429286],%Inh,PIM1,0%
same,%Inh,PIM2,0%
same,%Inh,PIM3,0%
same,%Inh,PIP5K1A,0%
same,%Inh,PIP5K1C,10%
same,%Inh,PIP5K2B,17%
same,%Inh,PIP5K2C,11%
same,%Inh,PKAC-alpha,45%
same,%Inh,PKAC-beta,60%
same,%Inh,PKMYT1,17%
O=C(O)COc1ncnc2cc(-c3ccc4[nH]ncc4c3)sc12,%Inh,PIM1,0%
same,%Inh,PIM2,0%
same,%Inh,PIM3,7%
same,%Inh,PIP5K1A,0%
same,%Inh,PIP5K1C,0%
same,%Inh,PIP5K2B,17%
same,%Inh,PIP5K2C,0%
same,%Inh,PKAC-alpha,0%
same,%Inh,PKAC-beta,4%
same,%Inh,PKMYT1,0%
Fc1cccc(COc2nnc(-c3ccc4c(c3)CCO4)o2)c1,%Inh,PIM1,11%
same,%Inh,PIM2,8%
same,%Inh,PIM3,0%
same,%Inh,PIP5K1A,31%
same,%Inh,PIP5K1C,6%
same,%Inh,PIP5K2B,29%
same,%Inh,PIP5K2C,10%
same,%Inh,PKAC-alpha,0%
same,%Inh,PKAC-beta,0%
same,%Inh,PKMYT1,11%
O=c1cc(N2CCOCC2)nc2n(Cc3cccc(Cl)c3Cl)ccn12 [GSK2286295],%Inh,PIM1,4%
same,%Inh,PIM2,0%
same,%Inh,PIM3,5%
same,%Inh,PIP5K1A,0%
same,%Inh,PIP5K1C,16%
same,%Inh,PIP5K2B,2%
same,%Inh,PIP5K2C,0%
same,%Inh,PKAC-alpha,16%
same,%Inh,PKAC-beta,5%
same,%Inh,PKMYT1,2%
COC(=O)c1c(-c2ccccc2)c2cc(OC)ccc2c(=O)n1Cc1ccccc1,%Inh,PIM1,18%
same,%Inh,PIM2,2%
same,%Inh,PIM3,20%
same,%Inh,PIP5K1A,16%
same,%Inh,PIP5K1C,14%
same,%Inh,PIP5K2B,38%
same,%Inh,PIP5K2C,0%
same,%Inh,PKAC-alpha,21%
same,%Inh,PKAC-beta,0%
same,%Inh,PKMYT1,2%
COc1ccc(C2=C(Nc3cccc(C(=O)O)c3)C(=O)NC2=O)cc1 [SB-390765],%Inh,PIM1,5%
same,%Inh,PIM2,6%
same,%Inh,PIM3,11%
same,%Inh,PIP5K1A,13%
same,%Inh,PIP5K1C,4%
same,%Inh,PIP5K2B,16%
same,%Inh,PIP5K2C,0%
same,%Inh,PKAC-alpha,12%
same,%Inh,PKAC-beta,25%
same,%Inh,PKMYT1,0%
COc1cc2ncn(-c3cc(OCC4CCCO4)c(C(N)=O)s3)c2cc1OC (centres unmarked) [GSK204607],%Inh,PIM1,17%
same,%Inh,PIM2,0%
same,%Inh,PIM3,0%
same,%Inh,PIP5K1A,6%
same,%Inh,PIP5K1C,84%
same,%Inh,PIP5K2B,9%
same,%Inh,PIP5K2C,33%
same,%Inh,PKAC-alpha,0%
same,%Inh,PKAC-beta,0%
same,%Inh,PKMYT1,0%
Cc1cccc(-c2nc(C)cc(Nc3ccncc3)n2)n1 [GSK257997],%Inh,PIM1,19%
same,%Inh,PIM2,0%
same,%Inh,PIM3,37%
same,%Inh,PIP5K1A,0%
same,%Inh,PIP5K1C,39%
same,%Inh,PIP5K2B,7%
same,%Inh,PIP5K2C,0%
same,%Inh,PKAC-alpha,3%
same,%Inh,PKAC-beta,17%
same,%Inh,PKMYT1,12%
Cl.Oc1ccc(-c2nc(-c3ccccc3)[nH]c2-c2ccncc2)cc1 [SB-428218],%Inh,PIM1,44%
same,%Inh,PIM2,0%
same,%Inh,PIM3,42%
same,%Inh,PIP5K1A,72%
same,%Inh,PIP5K1C,49%
same,%Inh,PIP5K2B,0%
same,%Inh,PIP5K2C,58%
same,%Inh,PKAC-alpha,0%
same,%Inh,PKAC-beta,16%
same,%Inh,PKMYT1,14%
Cc1cccc(-c2nc(Nc3ccncc3)c3ccccc3n2)n1 [GW855857],%Inh,PIM1,0%
same,%Inh,PIM2,18%
same,%Inh,PIM3,0%
same,%Inh,PIP5K1A,10%
same,%Inh,PIP5K1C,40%
same,%Inh,PIP5K2B,0%
same,%Inh,PIP5K2C,18%
same,%Inh,PKAC-alpha,23%
same,%Inh,PKAC-beta,30%
same,%Inh,PKMYT1,0%
O=C(Nc1n[nH]c2nc(-c3nccs3)c(Br)cc12)C1CCCC1 [SB-742609],%Inh,PIM1,0%
same,%Inh,PIM2,0%
same,%Inh,PIM3,0%
same,%Inh,PIP5K1A,0%
same,%Inh,PIP5K1C,36%
same,%Inh,PIP5K2B,0%
same,%Inh,PIP5K2C,0%
same,%Inh,PKAC-alpha,0%
same,%Inh,PKAC-beta,0%
same,%Inh,PKMYT1,14%
Cc1cc(N2Cc3ccccc3C2)nc(Nc2ccc(S(=O)(=O)N3CCOCC3)cc2)n1.Cl [GSK1669917],%Inh,PIM1,14%
same,%Inh,PIM2,0%
same,%Inh,PIM3,0%
same,%Inh,PIP5K1A,0%
same,%Inh,PIP5K1C,75%
same,%Inh,PIP5K2B,10%
same,%Inh,PIP5K2C,0%
same,%Inh,PKAC-alpha,0%
same,%Inh,PKAC-beta,0%
same,%Inh,PKMYT1,21%
